Measurements: PubChem BioAssay AID1159580 (chemical genetic matrix, 2015)
The campaign covered roughly 5,500 compounds. About 2,000 (36%) were called active. Roughly 18% stayed inconclusive and do not appear here. Rule as the data show it: active = normalized growth mostly below about 0.91 (no sharp cut-off); inconclusive = no clear call, values can overlap the other calls; inactive = mostly above about 0.92. The list shows a part of the results.

Assay: chemical genetic growth profiling, strain panel (AID 1159580);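 also: tested at 20 µM; growth read once vehicle control cultures reached saturation at 30 °C; 1 = growth at the plate median or of vehicle wells; lower values mean less growth of the strain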
Details: S. cerevisiae deletion strains, growth OD

Measured: normalized growth

C=C/C(C)=C\CC1C(C)(O)CCC2C(C)(C)CCCC21C (stereo not given)
active: locus YAL013W, strain DEP1, hits give low values 0.143 | locus YBR021W, strain FUR4, hits give low values 0.64 | locus YBR229C, strain ROT2, hits give low values 0.316 | locus YCL029C, strain bik1, hits give low values 0.612 | locus YDL035C, strain GPR1, hits give low values 0.139 | locus YDL074C, strain BRE1, hits give low values 0.172 | locus YDL101C, strain DUN1, hits give low values 0.0723 | locus YDL134C, strain PPH21, hits give low values 0.0532 | locus YDL185W, strain tfp1, hits give low values 0.842 | locus YDL192W, strain arf1, hits give low values 0.0743 | locus YDR101C, strain arx1, hits give low values 0.429 | locus YDR150W, strain NUM1, hits give low values 0.289 | locus YDR162C, strain NBP2, hits give low values 0.0609 | locus YDR318W, strain mcm21, hits give low values 0.074 | locus YDR388W, hits give low values 0.121 | locus YDR502C, strain sam2, hits give low values 0.155 | locus YEL061C, strain CIN8, hits give low values 0.154 | locus YER110C, hits give low values 0.118 | locus YER155C, strain BEM2, hits give low values 0.237 | locus YER167W, strain BCK2, hits give low values 0.0638 | locus YGL078C, strain dbp3, hits give low values 0.626 | locus YGL086W, strain mad1, hits give low values 0.105 | locus YGL248W, strain PDE1, hits give low values 0.0559 | locus YGR078C, strain PAC10, hits give low values 0.0661 | locus YGR135W, strain pre9, hits give low values 0.115 | locus YGR229C, strain SMI1, hits give low values 0.0733 | locus YGR252W, strain gcn5, hits give low values 0.255 | locus YHR030C, strain SLT2, hits give low values 0.056 | locus YHR079C, strain IRE1 (second series), hits give low values 0.504 | locus YHR094C, strain hxt1, hits give low values 0.099 | locus YHR129C, strain ARP1, hits give low values 0.159 | locus YHR200W, strain rpn10, hits give low values 0.247 | locus YIL066C, strain RNR3, hits give low values 0.0635 | locus YIL073C, strain SPO22, hits give low values 0.12 | locus YIL125W, strain kgd1, hits give low values 0.128 | locus YIR030C, strain dcg1, hits give low values 0.136 | locus YJL095W, strain BCK1, hits give low values 0.0688 | locus YJL134W, strain LCB3, hits give low values 0.057 | locus YJL168C, strain set2, hits give low values 0.203 | locus YJL187C, strain SWE1 (second series), hits give low values 0.39 | locus YJR043C, strain POL32, hits give low values 0.258 | locus YJR075W, strain HOC1, hits give low values 0.1 | locus YKL009W, strain mrt4, hits give low values 0.833 | locus YKL085W, strain MDH1 (second series), hits give low values 0.0898
inactive: locus YKL068W, hits give low values 0.963
